In PubChem BioAssay (NCATS):
Inconclusive results are not listed. The source holds several records for some structures; these can differ, active in one and inactive in another. The source made the active and inactive calls. Calls come from the whole dose curve; as a rule, active = well fitted curve in the direction sought with a large enough effect; inconclusive = small, poorly fitted or top-dose-only effect, or another doubt; inactive = no such curve, though single readings can be large; an effect the other way counts as inactive or inconclusive.

Test: qHTS for Inhibitors of Plasmodium falciparum (HB3) proliferation (AID 504318); note: nearly all actives have a fitted effect of over 60% in size;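 for activity change, negative = inhibition: 0% = DMSO vehicle and -100% = artemisinin control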
Conditions: P. falciparum HB3 in erythrocytes, SYBR Green DNA, 72 h; series mostly up to 7.21 µM; activity change, negative = inhibition: at the top concentration
Outline: (§1)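 Erythrocytes infected with P. falciparum line (0.3% parasitemia, 2.5% hematocrit final) incubated with compounds 72 h at 37 °C, 5% CO2; SYBR Green lysis buffer added, fluorescence read next day. Normalized to 0.29 uM artemisinin and DMSO.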
Potency is the fitted concentration of half-maximal effect.

Row | SMILES | activity change, negative = inhibition | Potency
1 | C=CCC(C)(NCc1ccccc1)C(=O)OCC (configuration not stated) | -2.33% (inactive) | –
2 | COC(=O)N[C@H](C[N+](=O)[O-])C(C)(C)C | 3.72% (inactive) | –
3 | CC(C)(C(O)c1ccc([N+](=O)[O-])cc1)[N+](=O)[O-] (configuration not stated) | 0.281% (inactive) | –
4 | CCOC(=O)C1=C(CCl)NC(=O)N(C(C)=O)C1c1ccccc1 (configuration not stated) | 9.97% (inactive) | –
5 | COC(=O)C[C@H]1c2ccccc2[C@@H]2C(=C[C@@H](C)[C@H]3C(=O)N(O)C(=O)[C@H]32)N1C(=O)OC | -2.61% (inactive) | –
6 | COC(=O)CC=C1c2ccc(OC)cc2[C@@H](OC)[C@@H]1C | -13.3% (inactive) | –
7 | COC(=O)N[C@H](C(C(=O)OC)=C(C)NCc1ccccc1)c1ccco1 | -1.55% (inactive) | –
8 | CC=CCCN1C=C(C(C)=O)C(c2ccccc2)NC1=O (configuration not stated) | 0.904% (inactive) | –
9 | CCN1C(=NCCCCO)N[C@@H](CCc2ccccc2)[C@H](C(=O)OC)[C@H]1C | 0.326% (inactive) | –
10 | CCN1C(=NCCCOC(C)C)N[C@@H](CCc2ccccc2)[C@H](C(=O)OC)[C@H]1C | 5.57% (inactive) | –
11 | COC(=O)NC(c1ccccc1)C1(C(=O)OC)C(=O)Cc2ccccc21 (configuration not stated) | 9.69% (inactive) | –
12 | COC(=O)CC=C[C@@H](C)[C@@H](COc1ccccc1Br)OC | -0.27% (inactive) | –
13 | C#CCCCON=C1C[C@@H](O)[C@H](O)[C@H]2[C@@H]3C(=O)N(C[C@@H]4CCCO4)C(=O)[C@@H]3CC[C@@H]12 | -7.1% (inactive) | –
14 | COC(=O)C(C(=O)OC)c1ccccc1[N+](=O)[O-] | 0.104% (inactive) | –
15 | C=CCOC(=O)N[C@H](C(C(=O)OC)=C(C)NCc1ccccc1)c1ccc(Br)cc1 | -1.97% (inactive) | –
16 | O=C(C=Cc1cccc([N+](=O)[O-])c1)c1ccccc1 | -11.6% (inactive) | –
17 | COC(=O)CC=C[C@@H](C)[C@H](NC(=O)OCC(Cl)(Cl)Cl)c1ccc2ccccc2c1 | -10.8% (inactive) | –
18 | COc1cc2c(cc1OC)[C@@H]1O[C@](c3ccsc3)(C2)OC2=C1C(=O)OC1(CCCCC1)C2 | – | inactive
19 | COc1ccc(-c2nc(-c3ccccc3)c(NC(C)(C)C)o2)cc1 | – | 2.13 µM (active) and inactive
20 | CCOC(=O)CNC(=O)O[C@@H]1C(=O)c2cc(OC)ccc2O[C@H]1c1cccc(OC)c1 | 1.7% (inactive) | –
21 | C(=Cc1nc(-c2ccccc2)oc1Nc1ccc2ccccc2c1)c1ccccc1 | -13.7% (inactive) | –
22 | COC(=O)[C@@H]1[C@@H](c2ccccc2)NC(=O)N(Cc2ccccc2)[C@@H]1C | 7.33% (inactive) | –
23 | C[C@@H]1C=CCCO[C@]12C(=O)N(CC1CC1)c1ccccc12 | 2.34% (inactive) | –
24 | COC(=O)CC(Oc1c(C)n(C)c2ccccc2c1=O)c1ccccc1 (configuration not stated) | -4.73% (inactive) | –
25 | CCN1C(=O)NC(CCc2ccccc2)C(C(=O)OC)=C1C (configuration not stated) | -15.9% (inactive) | –
26 | C=CCCCN1C(=O)NC(c2ccccc2)C(C(=O)OC)=C1C (configuration not stated) | -5.68% (inactive) | –
27 | COC(=O)c1c(C(=O)OC)c2c3cc(OC)c(OC)cc3ccn2c1C(=O)OC | 2.46% (inactive) | –

Test: qHTS for Inhibitors of Plasmodium falciparum (CP250) proliferation (AID 504320);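 for activity change, negative = inhibition: plate controls were DMSO vehicle for no effect and 0.29 µM artemisinin control for full effect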
Conditions: P. falciparum CP250 in erythrocytes, SYBR Green DNA, 72 h; series mostly up to 6.7 µM; activity change, negative = inhibition: at the top concentration
Outline: as §1

Row | SMILES | activity change, negative = inhibition | Potency
28 | C=CCC(C)(NCc1ccccc1)C(=O)OCC (configuration not stated) | -0.2% (inactive) | –
29 | COC(=O)N[C@H](C[N+](=O)[O-])C(C)(C)C | 7.69% (inactive) | –
30 | COC(=O)c1ccc(CN2C(=O)[C@]3(O[C@H](C)CC4=CCCC43)c3c(Br)cccc32)cc1 (some centres not stated) | 8.03% (inactive) | –
31 | CC(C)(C(O)c1ccc([N+](=O)[O-])cc1)[N+](=O)[O-] (configuration not stated) | 4.58% (inactive) | –
32 | CCOC(=O)C1=C(CCl)NC(=O)N(C(C)=O)C1c1ccccc1 (configuration not stated) | -15.9% (inactive) | –
33 | CC(Nc1oc(-c2ccccc2)nc1C(C)(C)C)c1ccccc1 (configuration not stated) | 0.527% (inactive) | –
34 | COC(=O)C[C@H]1c2ccccc2[C@@H]2C(=C[C@@H](C)[C@H]3C(=O)N(O)C(=O)[C@H]32)N1C(=O)OC | 1.92% (inactive) | –
35 | C=C(C)C(=O)OC[C@H]1CN2[C@H](c3ccc(Br)cc3)[C@H](C)CC[C@H]2C(=O)O1 | – | 1510 nM (active)
36 | COC(=O)CC=C1c2ccc(OC)cc2[C@@H](OC)[C@@H]1C | -1% (inactive) | –
37 | COC1(C#C[C@@H]2C=C[C@H](OC(C)=O)[C@@H](COC(C)=O)O2)CCCCC1 | -4.58% (inactive) | –
38 | COC(=O)N[C@H](C(C(=O)OC)=C(C)NCc1ccccc1)c1ccco1 | 4.31% (inactive) | –
39 | CCC(=O)OC1(C)C(=O)C=C2C=C(c3ccsc3)OC=C2C1=O (configuration not stated) | 3.94% (inactive) | –
40 | CC=CCCN1C=C(C(C)=O)C(c2ccccc2)NC1=O (configuration not stated) | 1.58% (inactive) | –
41 | CCCCCCC#C[C@@H]1C=C[C@H](OC(=O)OCC)[C@@H](COC(=O)OCC)O1 | -1% (inactive) | –
42 | C=CC[C@@]1(c2ccc(Br)cc2OC)Oc2ccccc2-c2nccnc21 | 0.189% (inactive) | –
43 | CCN1C(=NCCCCO)N[C@@H](CCc2ccccc2)[C@H](C(=O)OC)[C@H]1C | -10.2% (inactive) | –
44 | CCN1C(=NCCCOC(C)C)N[C@@H](CCc2ccccc2)[C@H](C(=O)OC)[C@H]1C | -0.638% (inactive) | –
45 | CCN1C(=O)N(S(=O)(=O)C(F)(F)F)C(c2ccccc2)C(C(=O)OC)=C1C (configuration not stated) | 6.8% (inactive) | –
46 | COC(=O)NC(c1ccccc1)C1(C(=O)OC)C(=O)Cc2ccccc21 (configuration not stated) | 5.74% (inactive) | –
47 | COC(=O)CC=C[C@@H](C)[C@@H](COc1ccccc1Br)OC | 2.79% (inactive) | –

Row | SMILES | activity change, negative = inhibition | Potency
48 | CC=CC1=CC2=CC(=O)C(C)(OC(=O)c3c(C)cc(O)cc3O)C(=O)C2=CO1 (configuration not stated) | 3.86% (inactive) | –
49 | CCOC(=O)CN1C(=O)NC(c2cccc(C(F)(F)F)c2)C(C(=O)OC)=C1C (configuration not stated) | 9.17% (inactive) | –
50 | C#CCCCON=C1C[C@@H](O)[C@H](O)[C@H]2[C@@H]3C(=O)N(C[C@@H]4CCCO4)C(=O)[C@@H]3CC[C@@H]12 | 6.57% (inactive) | –
51 | COC(=O)C(C(=O)OC)c1ccccc1[N+](=O)[O-] | -3.07% (inactive) | –
52 | C=CCOC(=O)N[C@H](C(C(=O)OC)=C(C)NCc1ccccc1)c1ccc(Br)cc1 | -2.43% (inactive) | –
53 | O=C(C=Cc1cccc([N+](=O)[O-])c1)c1ccccc1 | -0.858% (inactive) | –
54 | COC(=O)CC=C[C@@H](C)[C@H](NC(=O)OCC(Cl)(Cl)Cl)c1ccc2ccccc2c1 | 0.867% (inactive) | –
55 | COC(=O)C1=C[C@@]2(c3ccc(OC)cc3[C@@H](OC)[C@@H]2C)[C@@H]2C=C[C@@H]1C2 | -15.8% (inactive) | –
56 | COc1cc2c(cc1OC)[C@@H]1O[C@](c3ccsc3)(C2)OC2=C1C(=O)OC1(CCCCC1)C2 | – | inactive
57 | COc1cc2c(c(OC)c1)[C@H](C=Cc1ccccc1)[C@@H]([C@H](O)CO)OC2 | 0.814% (inactive) | –
58 | COc1ccc(-c2nc(-c3ccccc3)c(NC(C)(C)C)o2)cc1 | 4.77% (inactive) | –
59 | CCOC(=O)CNC(=O)O[C@@H]1C(=O)c2cc(OC)ccc2O[C@H]1c1cccc(OC)c1 | -2.43% (inactive) | –
60 | C(=Cc1nc(-c2ccccc2)oc1Nc1ccc2ccccc2c1)c1ccccc1 | – | inactive
61 | COC(=O)[C@@H]1[C@@H](c2ccccc2)NC(=O)N(Cc2ccccc2)[C@@H]1C | -4.43% (inactive) | –
62 | C[C@@H]1C=CCCO[C@]12C(=O)N(CC1CC1)c1ccccc12 | 2.71% (inactive) | –
63 | COC(=O)CC(Oc1c(C)n(C)c2ccccc2c1=O)c1ccccc1 (configuration not stated) | 2.08% (inactive) | –
64 | CCN1C(=O)NC(CCc2ccccc2)C(C(=O)OC)=C1C (configuration not stated) | 0.319% (inactive) | –
65 | C=CCCCN1C(=O)NC(c2ccccc2)C(C(=O)OC)=C1C (configuration not stated) | -2.28% (inactive) | –
66 | COC(=O)C(c1ccc(OC)c(OC)c1)C1c2ccccc2C=C(C)N1C(=O)OC (configuration not stated) | -1.71% (inactive) | –
67 | COC(=O)c1c(C(=O)OC)c2c3cc(OC)c(OC)cc3ccn2c1C(=O)OC | -2.4% (inactive) | –
